Structures are written as SMILES. Among all 360,000 compounds or so, about 2,300 (0.64%) were called active. Cut-off read from the data, not from the text of the source: active = inhibition mostly above about 40% (no sharp cut-off); inactive = mostly below about 27%. The list comes from a sample in which actives are over-represented; it also holds similar structures and randomly drawn compounds.

Sequence of Sentrin-specific protease 8 (Homo sapiens) (Q96LD8 whole entry, looked up): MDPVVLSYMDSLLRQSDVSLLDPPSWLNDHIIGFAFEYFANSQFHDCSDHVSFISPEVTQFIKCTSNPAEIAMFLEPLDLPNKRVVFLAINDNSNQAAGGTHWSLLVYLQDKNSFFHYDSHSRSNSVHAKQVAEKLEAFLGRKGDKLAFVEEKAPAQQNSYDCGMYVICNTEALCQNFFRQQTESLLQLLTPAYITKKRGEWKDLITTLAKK

The experiment concerns the target Sentrin-specific protease 8 (Homo sapiens) (UniProt Q96LD8). Kind of experiment: blockers of SENP8 deneddylase activity – biochemical, fluorescence, Nedd8 protein substrate, uHTS, primary screen (AID 602440). The settings on record: recombinant SENP8, Nedd8 substrate fluorescence; at 20 µM; hits give high values.
On to `O=C(Nc1ccccc1C(F)(F)F)N1CCCC1c1cccnc1` (stereo unspecified), for which the inhibition (usually the relative decrease from the control value, in per cent) was 6.2% (inactive).
Regarding `COC(=O)N(C)C[C@@H]1OCc2cnnn2CCCC(=O)N([C@@H](C)CO)C[C@@H]1C`, the inhibition was 18.6% (inactive).
To `COc1cccc(CC2(CO)CCCN(Cc3ccc(OC(F)F)cc3)C2)c1` (stereo unspecified) belongs 10.3% (inactive); to `O=C1NC(c2ccccc2)CCC1(Cl)Cl` (stereo unspecified), 14.1% (inactive).
To `CCOC(=O)/C(=N\Nc1ccccc1[N+](=O)[O-])c1csc(Nc2ccccc2)n1` belongs 52.3% (active); to `CCn1c2ccc(F)cc2c2nnc(SCCN3CCOCC3)nc21`, 11.3% (inactive).
With `O=C(NCCN1CCOCC1)C1CCN(S(=O)(=O)c2ccccc2)CC1`, the inhibition was 18% (inactive).
As for `CCOC(=O)C(C)n1cnc2c(nnn2-c2ccc(F)cc2)c1=O` (stereo unspecified), the inhibition is 6.3% (inactive).
For the molecule `Cn1c(=O)[nH]c(=O)c2c1nc(CN(Cc1ccccc1)Cc1ccccc1)n2CCN1CCOCC1`, the inhibition is 17.1% (inactive).
`COc1ccc(C(=O)NN2C(=O)C3C(c4ccccc4)C=CC(c4ccccc4)C3C2=O)cc1` (stereo unspecified): the inhibition is 7% (inactive).
`Cn1c(C(=O)O)ccc1S(=O)(=O)N(Cc1ccccc1)Cc1ccccc1`: the inhibition was -7% (inactive).
As for `O=C(Cn1ccc(=O)[nH]c1=O)Nc1ccc(C(=O)O)c(O)c1`, the inhibition is 7.9% (inactive).
The value for `C[C@H](NC(=O)c1ccccc1Cl)C(=O)OCC(=O)N1CCN(c2ccccc2)CC1` was 12.8% (inactive); that for `O=C1c2ccccc2C(=O)C1C(=O)C1CC1` was 37.6% (active); that for `COc1cccc(Nc2nnc(SCC(=O)N3CC(=O)Nc4ccccc43)s2)c1` was -6.6% (inactive).
With `COc1c(F)c(F)c(C(=O)O)c(Nc2ccccc2C)c1F`, the inhibition was 4.1% (inactive).
In the case of `OC(COCC1COc2ccccc2O1)CN1CCN(c2ccc(F)cc2)CC1` (stereo unspecified), the inhibition is 16.7% (inactive).
Regarding `CN(C)c1nc(NN)nc(Nc2ccc(F)cc2)n1`, the inhibition is 12.3% (inactive).
With `COc1ccccc1C(CNC(=O)c1cccc(NS(=O)(=O)c2ccc(Br)cc2)c1)N(C)C` (stereo unspecified), the inhibition was 0.9% (inactive).
On to `COC(=O)C(C)N=Cc1ccccc1` (stereo unspecified), for which the inhibition is 0.2% (inactive).
In the case of `CCn1cc(C(=O)N2CC(C)CC(C)C2)c(=O)c2cc(S(=O)(=O)N3CCCC3)ccc21` (stereo unspecified), the inhibition is 11.3% (inactive).
With `COc1cccc(NC(=O)CN(C)CC(=O)c2c(N)n(Cc3ccccc3)c(=O)n(C)c2=O)c1`, the inhibition is 0.5% (inactive).
For `CCOc1ccc(NC(=O)CCNC(=O)c2ccc(Br)cc2)cc1`, the inhibition is 0.3% (inactive).
As to `O=C(NC1CC1)C1=C[C@H](c2coc3ccccc3c2=O)C[C@H](OCCCCO)O1`, the inhibition is -5% (inactive).
In the case of `Cc1ccc(S(=O)(=O)N(CC(=O)NN=C2CCN(C)CC2)c2ccc(F)cc2)cc1`, the inhibition was 10.4% (inactive).
For `COCCNC(=O)NC(=O)COC(=O)C1(c2ccc(Cl)cc2)CC1`, the inhibition is 6.8% (inactive).
`CCS(=O)(=O)Nc1ccc(C(=O)NCCSc2ccccc2)cc1`: the inhibition is 23.1% (inactive).
Take `CC(C)(C)NC(=O)C(CCc1ccccc1)n1c(=O)c(-c2ccccc2)nc2ccccc21` (stereo unspecified): the inhibition is -332% (inactive).
For the molecule `COc1ccccc1C(=O)NC(=S)Nc1ccc(N2CCOCC2)cc1`, the inhibition was 14.8% (inactive).
Turning to `COC(=O)Cn1c2ccc(C)cc2c2nc(C)sc21`, the inhibition is 65.4% (active).
In the case of `O=C(C/C(=N\NC(=O)c1ccccc1Br)C(F)(F)F)c1cccs1`, the inhibition was 25.6% (inactive).
With `COc1ccc(OC)c(C(O)c2nc3ccccc3n2C)c1` (stereo unspecified), the inhibition was 15.4% (inactive).
Consider `COc1ccc(C(C(=O)NC2CCCCC2)N(C(=O)Cc2c[nH]c3ccccc23)c2ccccc2)cc1OC` (stereo unspecified), for which the inhibition was -12.6% (inactive).
The value for `O=C1CC(Cc2ccc(Cl)cc2)C(=O)N1c1cc(Cl)ccn1` (stereo unspecified) was 9.6% (inactive); that for `CSc1ncc(C(=O)NCCCc2ccccc2)c(C)n1` was -24.7% (inactive); that for `Cc1ccccc1C(=O)NNC(=O)CN1C(=O)c2ccccc2C1=O` was 21.1% (inactive).
To `O=C(NC(=S)N1CCCCC1c1cccnc1)c1ccccc1` (stereo unspecified) belongs 46.4% (active); to `CC1(C(=O)Nc2cccc3c2CCCC3)CCN1C(=O)CCc1ccc(Cl)cc1Cl` (stereo unspecified), 10.4% (inactive); to `CC(OC(=O)Cc1ccc(F)cc1)C(=O)N1CCc2ccccc21` (stereo unspecified), -2.8% (inactive).
The value for `COc1ccccc1S(=O)(=O)c1c(C)cc(C)[nH]c1=O` was -5.8% (inactive); that for `Cc1cc(NC(=O)CN2C(=O)NC(CCc3ccccc3)C2=O)no1` (stereo unspecified) was 12.2% (inactive); that for `CCOC(=O)c1sc2nc(C)nc(Nc3ccc(OC)c(OC)c3)c2c1C` was -82.2% (inactive).
On to `CN1C(=O)/C(=C/C=C2\SCCN2C)OC1=S`, for which the inhibition was 43.8% (active).
On to `O=C(CN1CCN(c2ccc(O)cc2)CC1)Nc1ccc(-c2ccccc2)cc1`, for which the inhibition was 23.2% (inactive).
To `Cc1ccc(S(=O)(=O)N2[C@@H](c3cccc4ccccc34)C(C(=O)O)=C[C@H]2C(C)(C)C)cc1` belongs 1.1% (inactive); to `Oc1c(CN2CCOCC2)ccc(CN2CCOCC2)c1O`, 79% (active).
Take `CN(c1ccc(C(=O)N2CCc3ccccc3C2)cc1)S(C)(=O)=O`: the inhibition is 43.9% (active).
Take `CCc1ccccc1NC1c2ccccc2C(=O)N1c1cccnc1` (stereo unspecified): the inhibition was 41% (active).
`CCCCCCCCCCCCCCCC(=O)OC/C=C(C)/C=C/C=C(C)/C=C/C1=C(C)CCCC1(C)C`: the inhibition is 40.9% (active).
As for `CCCCNC(=S)N/N=C1\CCCCc2ccccc21`, the inhibition is 21.8% (inactive).
Turning to `CCC(=O)N1CCC(C(N)=O)(N2CCCCC2)CC1`, the inhibition was 23.1% (inactive).
Turning to `OC1CSc2nc3ccccc3n2C1` (stereo unspecified), the inhibition was 9.1% (inactive).
In the case of `NC(=O)C1CCN(CC(O)CSc2ccc(F)cc2)CC1` (stereo unspecified), the inhibition was 17% (inactive).
As to `Cc1cc(-c2ccccc2)nc(N2CCC(C(=O)NC34CC5CC(CC(C5)C3)C4)CC2)n1`, the inhibition is -325% (inactive).
`COc1ccc(Br)c(Cn2c(C)c(C(=O)NCc3cccs3)sc2=O)c1`: the inhibition was 3.5% (inactive).
As for `Cc1ccccc1CN1CCN(C(=O)c2cccc(F)c2)CC1`, the inhibition was 17.2% (inactive).
As to `O=C(c1cccc(F)c1)N1CCN(c2ccc([N+](=O)[O-])c3cccnc23)CC1`, the inhibition is 41.3% (active).
As to `CCc1cccc(C)c1NC(=O)COC(=O)Cc1ccsc1`, the inhibition is -35.2% (inactive).
With `COc1ccc(N2CCC(CNC(=S)Nc3c(C)cccc3C)C2)cc1` (stereo unspecified), the inhibition is 9.9% (inactive).
Turning to `CN(C)S(=O)(=O)c1ccc(C(=O)NCC2(N3CCOCC3)CCCCC2)cc1`, the inhibition is 5.2% (inactive).
The value for `CCc1ccccc1NC(=O)c1ccc2c(c1)CCN2S(C)(=O)=O` was 22.2% (inactive).
With `CCOC(=O)c1[nH]c(C)c(C(=O)OCC(=O)N2c3ccccc3CC2C)c1C` (stereo unspecified), the inhibition was 31.3% (inactive).
To `O=[N+]([O-])c1c(NCCO)cc(Sc2nc3ccccc3s2)c2nonc12` belongs 75.9% (active).
For `COc1cc(C(F)(F)F)c(C(=O)N(C)c2ccc(Cl)cc2)cn1`, the inhibition was -0.9% (inactive).
With `CCCCNCCS(=O)(=O)NCc1ccccc1`, the inhibition is 61.4% (active).
Consider `COc1ccccc1NC(=O)C1=C(C)Nc2nnnn2C1c1cccc(Br)c1` (stereo unspecified), for which the inhibition was 6% (inactive).
The value for `COc1ccc2c(c1)N(C)/C(=C1/SC(=S)N(NC(C)=O)C1=O)S2` was 1.5% (inactive); that for `CCCc1nc(SCC(=O)Nc2ccccc2OC)c2c(=O)n(C)c(=O)n(C)c2n1` was 10.5% (inactive).
Take `COc1ccc2[nH]c3c(c2c1)CCN1C(=O)C(CC(=O)NCCc2ccccn2)C[C@H](C(=O)N2CCOCC2)[C@@]31C` (stereo partly specified): the inhibition is -3.3% (inactive).
`CC1CCN(c2ccc([N+](=O)[O-])c(SCCO)c2)CC1`: the inhibition was 40.3% (active).
The value for `O=P(O)(CP(=O)(c1ccccc1)c1ccccc1)c1ccccc1` was 10.2% (inactive).
`COc1ccc(Cc2nnc(SCC(=O)c3cccc([N+](=O)[O-])c3)n2C)cc1`: the inhibition was 10.4% (inactive).
On to `O=C(COC(=O)c1ccc2ncsc2c1)Nc1ccc(Cl)cc1`, for which the inhibition was -18.6% (inactive).
To `C/C(N)=C(/C#N)C(=O)COC(=O)c1cc(-c2cccc(Br)c2)nc2ccccc12` belongs -25.4% (inactive).
The value for `O=C1CCCC(O)=C1N=Nc1ccc2ncsc2c1` was 7.1% (inactive); that for `Cn1c2ccc(F)cc2c2nnc(NN)nc21` was 49.2% (active).
In the case of `CN(C)c1ccc(S(=O)(=O)NCC(=O)NCC2CCCCC2)cc1[N+](=O)[O-]`, the inhibition is 11.6% (inactive).
In the case of `Cc1ccc(C(=O)N/N=C\c2cc(Br)c(Br)o2)cn1`, the inhibition was 58.6% (active).
The value for `COC(=O)c1nc2n(n1)C(c1ccc([N+](=O)[O-])cc1)C(C(=O)Nc1ccc(Cl)cc1)=C(C)N2` (stereo unspecified) was 18.3% (inactive); that for `CCOc1ccc(C(C)NC(=O)CN2C(=O)NC3(CCCCC3)C2=O)cc1OCC` (stereo unspecified) was 4.1% (inactive); that for `Cc1oc2c(C)c3oc(=O)c(CC(=O)N[C@@H](CC(C)C)C(=O)N[C@@H](Cc4ccccc4)C(=O)O)c(C)c3cc2c1C` was -222% (inactive).
In the case of `CN(C)c1ccc(Nc2c3c4c(cccc4n(C)c2=O)C(=O)c2ccccc2-3)cc1`, the inhibition was 52.7% (active).
For the molecule `Cc1ccc2c(=O)cc(C(=O)NCCc3ccc(S(N)(=O)=O)cc3)oc2c1C`, the inhibition was 12.8% (inactive).
For the molecule `CCN1N=C(c2ccccc2)CCC1=O`, the inhibition was 8.8% (inactive).
Take `Cc1ccc2[nH]cc(CCCN3C(=O)c4ccccc4C3=O)c2c1`: the inhibition is 8.9% (inactive).
Regarding `CN=C(Nc1cccc(S(=O)(=O)N2CCOCC2)c1)c1ccccc1`, the inhibition was 9.5% (inactive).
To `CCCc1ccc(C(=O)COC(=O)CN2C(=O)NC3(CCCCC3C)C2=O)cc1` (stereo unspecified) belongs 9.6% (inactive); to `Cc1sc2ccccc2c1CNC[C@H]1O[C@@H](n2ccc(=O)[nH]c2=O)[C@H](O)[C@@H]1O`, 50.2% (active).
For the molecule `O=C1[C@@H](c2ccccc2)[C@@H](c2ccccc2)N1c1cccnc1`, the inhibition is -26.4% (inactive).
Regarding `COC(=O)Cn1c(=NC(=O)c2cc(OC)c(OC)c(OC)c2)sc2cc(OC)ccc21`, the inhibition was -398% (inactive).
`CC(C)[C@H](NC(=O)N1CC(=O)Nc2ccccc21)C(=O)N[C@@H](Cc1c[nH]c2ccccc12)C(=O)O`: the inhibition is 57.9% (active).
